These results are taken from the supplement of paper PMC6555819.

The subject of the experiment is VDR:RXRa (NR concentration 270 nM, RXRa partner concentration 90 nM). Put plainly: PBM binding z-score (relative to random genomic background probes); higher = stronger binding; sequences stand for … in GC…GCGATTGACAGCGTAGAATGAAGG
How it is done:
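Protein-binding microarray (Agilent 4x180K custom design, double-stranded 60-nt probes: 5' GC cap, 34-nt variable region, 24-nt constant primer region; full probe sequence given). Purified or IVT nuclear receptor:RXRα heterodimers (3:1 NR:RXRα, mostly 270:90 nM) or homodimers were incubated for 1 h in PBS with 2% milk and no ligand, then detected with Alexa488 antibodies. Fluorescence from o1-orientation probes (~5 replicates averaged) was converted to z-scores against 500 random hg19 background probes. Variable regions are seed direct-repeat (DR0–DR5) sites, all their single-nucleotide variants and half-site ablations.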
Sequence CTGCCTAGGTCAGGGCCAGTATAGGAGGAACGTT came in with a PBM binding z-score of 0.0608. GCTAGTTGGTCAGTAACAGGTCACACACCGGTCG gave a PBM binding z-score of 1.68. Under CGAGCTAGGTCATCCAGGACAGTGAATACATTGA stands 4.4. Under TTACCAAGGTGAGCTGCGGTCGTTGATCCAACTC stands 0.235; under CGAACTAGGTCAAGTACAGTGAATCTCCGCACGC, 2.02; under TCTCGGAGGACACGAAAGGTCATAGCTCGACATC, 4.71. In the case of ATCTCTAGGTAAAAGTTCACTGAATCCCGAGGAT it was 2.58; in that of CCTATTAGCTGACCATAAGGGCAACCGAAGCTCG, 0.159; in that of ATATGTAGGTTAAGGGTCAGTCAGGTTGGTTCGC, 4.37.

TCAGACAGGTGAAGGTCACTCAGGTACGCAGTCG: the PBM binding z-score amounted to 4.18. Under TCTTGTAGATCAAGCATGTTAAGAAAGCCTGAGT stands 0.348; under CGAACGAGGGCGTGAGTTGATAGCAAATGCCGAT, 0.224. In the case of TCAGACAGGTGAAGGTAACTTAGGTACGCAGTCG it was 1.02; in that of CCTTACGGGTCACTCCAGCTTATAGCATCGGAGT, 2.73; in that of AGTCAAAGATCATCTAGGTAACGTAAGATATGCT, 0.0146. Under CCTAGCAGGGCAGGGTCACTCAAGCATTTCGCTT stands 2.88; under CAAACTAGGTCACGAAAGGTCGAAGTCGAATGAC, 5.72; under TCTCGGGGGACACGAAAGGTCAGAGCTCGACATC, 4.39. On to ATCGAAAGGTCGTGATGTGAGTATACAGAAAGGC, for which the PBM binding z-score came out at 2.98. In the case of TCTATTAGTTGATTAGTGCAACCGAAACAGCGGA it was 0.827; in that of AGAATGAGGTTATACGTAGATCAGGGAAGAAAGT, 1.52. Under AGAATGAGGTTAAGATCAGGCAAACAGAATACAT stands 1.23. Under CCTTACGGGTCACTGACACGTTATAGCATTTGGA stands 3.23; under TCTTGAAGATCAAGCAGGTTAAGAAAGCCTGAGT, 0.401.

With TCGAGTAGGTTACCAATGGGGCATTCAACTTTCT, the PBM binding z-score turned out to be 0.521.

Consider GGAACGAGGGCATTCGAGTTTATAGCATGGCGAT, for which the PBM binding z-score was determined as 5.31. Consider TCTAGCAGACCAGAGGGTCACTCAAGAGGTACGG, for which the PBM binding z-score was found to be 1.08. Regarding ACAGACAGGTGAGTGAAGGTAACTAAGCTGGACG, the PBM binding z-score is -0.372. Under GCTCACGGGTCAAAGGTTATAGCATGAATAGAAT stands 5.38; under GCTAGTTGGTCAGTAAAACGTCACACACCGGTCG, -0.225. In turn, GCTAGTTGCTCAGTAAAAGGTCACACACCGGTCG yielded a PBM binding z-score of 3.73. Under CATACAGGGTCAGCTAGACCAGAGTAGGGACGGC stands 2.52.

Consider CGAACGAGGGCATGAGTTGATACCAAATGCCGAT, for which the PBM binding z-score was 1.83.

For the sequence TCTTGAAGATCAACAGGAGGTTAAGAAAGATCGA, the PBM binding z-score was 0.872. In the case of ACAGACAGGTGAGTGAAAGTAACTCAGCTGGACG it was -0.256; in that of CCTACTGGGGCAAAAAGGTCATTGATGCCGATAA, 5.42; in that of CGAACTAGGTCATCCAGGACAGTGCATACATTGA, 4.69. In the case of CAAACTAGGTCAAGAGGTCAAAATCCGCTTCCCG, the PBM binding z-score was determined as 5.85. With TCTGCTCGGTCAACGATGGTCAGCTAATCTGCTA, the PBM binding z-score is -0.245. Under CGTCCAAGGTGAAGGTCAGTGAAAGAGACTCGAA stands 0.859.
